Screens as filed in PubChem BioAssay.
Vaccinia mCherry – qHTS for Stage-Specific Inhibitors of Vaccinia Orthopoxvirus: mCherry Reporter Primary qHTS | Vaccinia virus mCherry reporter infection, fluorescence | Potency, µM (highest dose often 36.5 µM), for the others: at the highest dose activity change, negative = inhibition, most hits filed as inhibitors | actives 0.63% (n = 310,000); calls by dose curve; tested in A549 cells; also: nearly all actives have a fitted effect of over 35% in size
AMA1 RON2 block – qHTS for Inhibitors of AMA1-RON; Towards Development of Antimalarial Drug Lead: Primary Screen. Plasmodium falciparum AMA1 (3D7) - RON2 peptide interaction. AlphaScreen AMA1-biotinylated RON2 peptide binding. Potency, µM (titrated, usually from 58.2 µM), for inactives: at the highest dose activity change, negative = inhibition, usual class: inhibitors. actives 0.2% (n = 360,000). AID 720542, 2013;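 also: 0% = vehicle wells and -100% = peptide control; nearly all actives have a fitted effect of over 45% in size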
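AMA1 (3D7) with his tag at 25 nM final met compounds first, then biotinylated RON2 peptide at 25 nM; detection used donor plus acceptor beads, 10 µg/mL apiece, read by AlphaScreen after 30 min at room temperature.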
Pf growth 96h – Primary qHTS for delayed death inhibitors of the malarial parasite plastid, 96 hour incubation. actives 6.9% (n = 320,000). Potency, µM (titrated, usually from 28.7 µM), inactives show top-dose activity change, negative = inhibition, most hits filed as inhibitors. P. falciparum luciferase reporter growth, 96 h
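Infected RBCs, 2% Hct / 0.05% parasitemia final; luciferase-reporter P. falciparum; cpd 96 h, 37 C, 5% CO2; luciferase detection reagent; luminescence.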
Pf growth 48h – Primary qHTS for delayed death inhibitors of the malarial parasite plastid, 48 hour incubation; P. falciparum luciferase growth in erythrocytes, 48 h; Potency, µM (top dose mostly 28.7 µM), without a hit: at the top dose activity change, negative = inhibition, hits mostly inhibitors; actives 5.9% (n = 310,000); AID 504832, 2011
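Luminescence readout; reporter = integrated firefly luciferase in P. falciparum. RBC culture at 2% hematocrit, 0.1% parasitemia final, 37 C/5% CO2; decreased signal taken as growth inhibition.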
VACV Venus inh – qHTS for Stage-Specific Inhibitors of Vaccinia Orthopoxvirus: Venus Reporter Primary qHTS | AID 720580, 2013 | Vaccinia virus Venus reporter expression, fluorescence | Potency, µM (series often up to 36.5 µM), for inactives: at the top dose activity change, negative = inhibition, hits mostly inhibitors | actives 0.46% (n = 330,000); calls by dose curve; tested in A549 cells; also: nearly all actives have a fitted effect of over 30% in size
An asterisk follows results filed as active; i = inactive; u = inconclusive; x = not tested or not shown; ! = not confirmed by another sample; [ ] = dose if it differs, or a comment. Compounds with a hit are over-represented: about 8.7% of the library has one in this group of screens. Unless noted, calls follow the shape of the dose curve; as a rule, active = well fitted curve in the direction sought with a large enough effect; inconclusive = small, poorly fitted or top-dose-only effect, or another doubt; inactive = no such curve, though single readings can be large; an effect the other way counts as inactive or inconclusive. Unless noted, % is scaled to controls: 0 for no effect and ±100 for the full control effect; potency is read from the fitted curve at half-maximal effect.

SMILES	Vaccinia mCherry	AMA1 RON2 block	Pf growth 96h	Pf growth 48h	VACV Venus inh
O=C(Nc1ccccc1)/C(=C/c1ccccc1)c1ccccc1	0%	32%	4.1µM*	15µM*	-10%
O=C(NN=C1CCCC1)c1[nH]c2ccc(Br)cc2c1-c1ccccc1	11µM*	55%	u	0%	u
Cc1cccc(-n2c(Cc3ccccc3)nnc2SCc2ccc([N+](=O)[O-])cc2)c1	-10%	-15%	7.4µM*	u	-20%
COc1ccc(-c2cc(C3CCN(c4cc(Cl)nc(N)n4)CC3)[nH]n2)cc1	x	-4%	u	u	x
Cc1cccc(C)c1OCC(O)Cn1c2ccccc2c2ccccc21 (configuration not stated)	x	-15%	31%	10µM*	x
Nc1ccc(-c2nnn(CC(=O)N3CCCCC3)n2)cc1	x	32%	u	38%	x
N=c1n(CCCOc2ccc(Br)cc2)c2ccccc2n1CC(N)=O	i[7.34 µM]	14%	9.3µM*	13µM*	0%[7.34 µM]
Clc1ccc2c(c1)C(C1=NCCN1)c1ccccc1CS2 (configuration not stated)	-18%	10%	-18%	u	-29%
Cc1c(NC(=O)Cn2[nH]c(=O)c3ccccc3c2=O)c(=O)n(-c2ccccc2)n1C	x	14%	x	9%	-24%
Cc1ccc(-n2ncc(C(=O)NCCN3CCN(C)CC3)c2C2CCN(C(=O)OC(C)(C)C)CC2)c(C)c1	-7%	x	x	x	-8%
COc1ccc(OC)c(-c2csc(NC(=O)c3ccc(OCC4CCCO4)cc3)n2)c1 (configuration not stated)	x	0%	12µM*	u	x
COC(=O)c1cccc(NC(=O)c2cc3ccccc3o2)c1	x	-8%	22%	9.3µM*	x
CCC12C=CCN3CCC4(c5cc(Br)c(OC)cc5N(C)C4C(O)(C(=O)OC)C1OC(C)=O)C32 (configuration not stated)	-22%	-5%	u	u	u
O=C(N/N=C/c1ccc(Cl)c([N+](=O)[O-])c1)c1cnccn1	-8%	14%	5%	-2%	-5%
O=S(=O)(c1ccc(Cl)cc1)N1CCC2(CC1)OCCN2S(=O)(=O)c1cccs1	i	0%	u	13µM*	-11%
CC(C)(C)C(=O)OC1=CN(Cc2ccccc2)S(=O)(=O)c2ccccc21	11µM*	x	x	x	u
CCOC(=O)c1cccc(NC(=O)NCCc2c(C)nn(C)c2C)c1	-18%	x	x	x	2%
Fc1ccc(/C=C\c2nccc3c2[nH]c2ccccc23)cc1	u	34%	35%[5.75 µM]	u	-25%
COc1ccc(CNC(=O)c2ccc(N(C)S(=O)(=O)c3ccc(C)cc3)cc2)cc1	-23%	-2%	0%	u	u
CCC1CN(S(=O)(=O)c2cc(-c3cc(C)no3)ccc2C)c2cc(Cl)ccc2O1 (configuration not stated)	-9%	x	x	x	-10%
FC(F)(F)c1cc(CCN2CCNC[C@@H]2c2ccccc2)cc(C(F)(F)F)c1	-10%	11%	x	x	u
CC1(C)CC(N2CCCC2)=CC(=[N+]2CCCCCC2)C1	x	12%	-20%	u	x
Cc1ccccc1CSc1nc2cccnc2n1Cc1ccc(C(=O)NC2CC2)cc1	-12%	x	x	x	-17%
CCC(COC(=O)c1cc(OC)c(OC)c(OC)c1)(c1ccccc1)N(C)C (configuration not stated)	-13%	-27%	u	15µM*	-12%
Cc1cccc2cc(C(c3nnnn3C(C)(C)C)N(Cc3ccco3)CC3CCCO3)c(=O)[nH]c12 (configuration not stated)	x	-3%	u	12µM*	x
SMILES	Vaccinia mCherry	AMA1 RON2 block	Pf growth 96h	Pf growth 48h	VACV Venus inh
CCOc1ccccc1NC(=O)c1nn(-c2ccc(OC)cc2)c(=O)c2c1c1ccccc1n2C	-4%	x	x	x	5%
COc1ccc(-c2cc3c(=O)n(CC(=O)Nc4cc(F)ccc4F)ccn3n2)cc1OC	-8%	x	x	x	-2%
C[C@H](CCC(=O)O)[C@H]1CC[C@H]2[C@@H]3[C@H](O)C[C@@H]4C[C@H](O)CC[C@]4(C)[C@H]3C[C@H](O)[C@]12C	-17%	-11%	12µM*!	9.3µM*!	-10%
Cn1c(=O)c2c(nc(N3CCCCC3)n2CCSc2nc3ccccc3s2)n(C)c1=O	x	4%	5%	1%	x
COc1ccc(C2CC(O)(c3ccccc3)Oc3cc(OC)c(OC)c(OC)c32)cc1 (configuration not stated)	-22%	-22%	10µM*	10µM*	-26%
COc1ccccc1N1CCN(C(=O)C2CCN(S(=O)(=O)c3ccc4c(c3)CC(C)N4C(=O)C3CC3)CC2)CC1 (configuration not stated)	x	-11%	0%	u	x
COc1cc(CNCCO)cc(Br)c1OCc1ccccc1Cl	u	-11%	12µM*	u	u
CCOP(=O)(c1ccccc1)c1nc(-c2ccccc2C)oc1NCc1ccccc1 (configuration not stated)	x	-6%	u	12µM*	x
CCCCC(=O)NC(c1ccco1)c1c(O)ccc2ccccc12 (configuration not stated)	-1%	-9%	u	12µM*	-26%
CCCNC(=O)C1(CC2CC(c3ccccc3)=NO2)CCNCC1 (configuration not stated)	-10%	2%	x	x	0%
COCCn1c(=NC(=O)/C=C/c2cccs2)sc2cc(NC(C)=O)ccc21	-22%	-4%	8.3µM*	u	-9%
CN(C(=O)CSc1ncnc2sccc12)C1CCCCC1	-2%	-4%[11.6 µM]	59%	89%	-14%
O=C(CSc1nnc(CNC(=O)c2c(F)cccc2Cl)o1)Nc1cccc(F)c1	-5%	x	x	x	-6%
Cc1c(C(=O)N(C)C)sc2c1c(=O)n(-c1ccc(Cl)cc1)c(=O)n2CC(=O)C(C)(C)C	5%	x	x	x	-3%
COc1ccc(S(=O)(=O)NCC(c2ccco2)S(=O)(=O)c2cccs2)cc1C (configuration not stated)	-14%	x	x	x	-7%
COc1ccc(-n2ncc(C(=O)N3CCN(C4CCCCC4)CC3)c2C2CCN(C(=O)OC(C)(C)C)CC2)cc1	-15%	x	x	x	-20%
Cc1ccc(OCC(O)Cn2c3ccccc3c3ccccc32)cc1 (configuration not stated)	-21%	16%	u	9.3µM*	u
FC(F)(F)c1cc(CO[C@@H]2CCCN[C@@H]2c2ccccc2)cc(C(F)(F)F)c1	-13%	3%	u	12µM*	-24%
CCn1cc(C(=O)O)c(=O)c2cc(F)c(N3CCN(S(=O)(=O)c4ccc5c(c4)OCCO5)CC3)cc21	x	17%	u	u	x
